# Results as given in PMC4336329 (PLoS ONE, 2015).
# In all, about 310,000 compounds went through this assay and about 14,000 (4.5%) showed an effect of 50% or more. The effect is printed as a negative number. The list comes from a sample in which strong results are over-represented; it also holds similar structures and randomly drawn compounds.
# Biological target: human ether-à-go-go-related gene (hERG) potassium channel (human, UniProt Q12809)
# Test: primary screen, population patch clamp on CHO cells stably expressing hERG; higher = less effect of the substance
# 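Further: peak tail current of the secondary pulse compared with the same well before compound.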
# Chain of human ether-à-go-go-related gene (hERG) potassium channel (Q12809 whole entry, looked up): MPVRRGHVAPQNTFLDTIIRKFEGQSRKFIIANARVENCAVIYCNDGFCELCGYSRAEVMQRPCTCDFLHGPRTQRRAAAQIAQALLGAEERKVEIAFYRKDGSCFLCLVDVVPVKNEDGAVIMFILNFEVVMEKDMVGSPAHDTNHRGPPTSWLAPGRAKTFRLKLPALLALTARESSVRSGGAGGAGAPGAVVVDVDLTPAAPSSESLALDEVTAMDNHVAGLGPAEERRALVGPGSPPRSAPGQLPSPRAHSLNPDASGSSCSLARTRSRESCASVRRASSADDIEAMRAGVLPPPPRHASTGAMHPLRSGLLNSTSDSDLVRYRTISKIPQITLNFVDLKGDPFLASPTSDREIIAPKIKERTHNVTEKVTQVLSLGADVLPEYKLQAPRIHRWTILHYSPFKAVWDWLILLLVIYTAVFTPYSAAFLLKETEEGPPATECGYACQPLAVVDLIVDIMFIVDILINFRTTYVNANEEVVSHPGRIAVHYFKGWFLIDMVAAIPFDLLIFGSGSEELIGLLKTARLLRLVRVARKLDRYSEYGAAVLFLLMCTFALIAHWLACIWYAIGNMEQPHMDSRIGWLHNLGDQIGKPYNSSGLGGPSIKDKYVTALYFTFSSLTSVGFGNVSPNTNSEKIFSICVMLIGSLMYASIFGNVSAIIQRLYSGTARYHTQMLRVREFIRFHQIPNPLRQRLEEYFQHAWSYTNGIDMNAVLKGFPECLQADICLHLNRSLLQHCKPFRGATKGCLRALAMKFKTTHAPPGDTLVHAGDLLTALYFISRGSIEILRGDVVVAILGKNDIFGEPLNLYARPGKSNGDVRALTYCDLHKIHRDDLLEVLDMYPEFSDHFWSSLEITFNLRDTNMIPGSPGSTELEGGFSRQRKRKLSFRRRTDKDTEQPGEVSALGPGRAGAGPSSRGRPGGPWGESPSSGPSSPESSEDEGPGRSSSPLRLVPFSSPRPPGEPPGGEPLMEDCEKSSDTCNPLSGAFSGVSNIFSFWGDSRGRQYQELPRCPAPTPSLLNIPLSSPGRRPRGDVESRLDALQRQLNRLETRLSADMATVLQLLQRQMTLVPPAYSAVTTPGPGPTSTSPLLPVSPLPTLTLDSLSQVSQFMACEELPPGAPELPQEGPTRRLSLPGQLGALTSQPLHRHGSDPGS
row,Structure (SMILES),"hERG current change (%, negative = inhibition) at 10uM"
1,CCN(CC1CCCO1)C(=O)c1cc(COc2ccc(OC)cc2Cl)on1 (stereo not shown),-5.59%
2,O=C(c1ccc2c(c1)N(Cc1ccccc1)CCS2)N1CCC2(CC1)OCCO2,-56.1%
3,OC(CSc1ccccc1Cl)CN1CCN(c2ccc(F)cc2)CC1 (stereo not shown),-57.4%
4,Cc1ccc(NC(=O)CSc2nnc(CNC(=O)c3cccs3)o2)c(C)c1,6.79%
5,CCN(CC)c1cc(Oc2ccccc2)ncn1,-9.54%
6,N#CCc1ccccc1C(=O)OCC(=O)N(Cc1ccccc1)Cc1ccccc1,-52.1%
7,CCN1CCN(C(=S)c2ccc([N+](=O)[O-])cc2)CC1,-36.9%
8,Cc1ccc2cc(CN(CCCN(C)C)C(=O)NCc3ccccc3)c(=O)[nH]c2c1C,-34.1%
9,O=C(OCc1cccc(Cl)c1)c1cc([N+](=O)[O-])ccc1N1CCOCC1,-38.7%
10,CCOC(=O)COc1ccc(S(=O)(=O)N2CCN(c3ccc(OC)cc3)CC2)cc1,0.759%
11,Cc1ccc2c(CN3CCN(S(=O)(=O)c4ccccc4C(F)(F)F)CC3)cc(=O)oc2c1C,-5.49%
12,CN(CC(=O)Nc1ccc(S(=O)(=O)N2CCCC2)cc1)Cc1ccc(Cl)c(Cl)c1,0.187%
13,O=C(NCc1nc2ccccc2[nH]1)C1=C[C@H](c2coc3ccccc3c2=O)C[C@H](OCc2ccc(CO)cc2)O1,-21.5%
14,CCOc1ccc(CNn2nnnc2N)cc1,-6.35%
15,O=C(NC1CCCC1)C(c1ccncc1)N(Cc1ccco1)C(=O)c1ccc(-c2ccccc2)[nH]1 (stereo not shown),1.38%
16,CCCCN(Cc1ccco1)C(=O)Cn1ncc2c(=O)oc3ccc(C)cc3c21,13.2%
17,Cc1c2ccccc2nc2ccccc12,-1.84%
18,Cc1cc(NC(=O)CSc2nnc3c(C)cc4cc(C)c(C)cc4n23)no1,20%
19,CCOC(=O)N1CCC(N2Cc3cccc(C(=O)Nc4ccc(OCC)cc4)c3C2=O)CC1,9.07%
20,CSc1nc(NCc2ccco2)c2ccccc2n1,2.5%
21,CCCCCn1c(N2CCC(Cc3ccccc3)CC2)nc2c1c(=O)[nH]c(=O)n2C,-11%
22,CCc1nn2c(=O)cc(CSCC(=O)Nc3ccccc3F)nc2s1,11.3%

row,Structure (SMILES),"hERG current change (%, negative = inhibition) at 10uM"
1,COc1ccc2c(CC(=O)NCCN3C(=O)S/C(=C\c4cccnc4)C3=O)coc2c1,-9.62%
2,CCOC(=O)c1c(NC(=O)CSc2nnc(CNc3ccc(OC)cc3)n2C)sc(C)c1C,-21.7%
3,O=C(NC1CCCCC1)c1ccc(OC2CCN(Cc3ccccn3)CC2)cc1,-16%
4,N#Cc1ccc(Cl)cc1NC(=O)COC(=O)[C@H](CCC(N)=O)NC(=O)c1ccc(F)cc1,1.75%
5,Cc1ccc(-c2csc3nc4c5ccccc5c(NCCCN5CCOCC5)nn4c(=O)c23)cc1,2.7%
6,CCCCCCn1nc(C(=O)N(CC(C)C)c2c(N)n(CCCC)c(=O)[nH]c2=O)c2ccccc2c1=O,-51.9%
7,O=C(CN1CCc2ccccc2C1)Nc1ccccc1C(=O)NC1CC1,-24.5%
8,CCCN1CCC(=O)N([C@H](CN=[N+]=[N-])CC(C)C)CC1,3.11%
9,CCOC(=O)c1cnc2ccc(OC)cc2c1NCc1ccccc1,-65.8%
10,O=C(CN(Cc1ccccc1)S(=O)(=O)c1ccc(Br)cc1)NCC1CCCO1 (stereo not shown),-77.2%
11,Cc1nc2ccc(-c3nc4ccccc4[nH]3)cc2[nH]1,7.78%
12,CN(CC(=O)NC1CCN(Cc2ccccc2)CC1)S(=O)(=O)c1ccc(Cl)s1,-67.9%
13,COc1cc(/C=C/C(=O)Nc2nnc(CC(C)C)s2)cc(OC)c1OC,-27.8%
14,O=C1S/C(=C\c2ccc(Cl)cc2)C(=O)N1CCn1cnnn1,-0.978%
15,COC(=O)C1=C(c2ccc(C(C)=O)cc2)C[C@@H]2CC[C@H]1N2C(=O)N1CCCC1,0.9%
16,COc1ccc(CC(=O)NCC2CCCN(Cc3ccc(F)cc3F)C2)cc1 (stereo not shown),-17.5%
17,CCCCCCCNC(=O)C1(CC2CC(c3ccc(Cl)cc3)=NO2)CCN(C(=O)c2ccccc2)CC1 (stereo not shown),-15.8%
18,Cc1cc(C)c2nc(N3CCC(C(=O)NCc4cccnc4)CC3)sc2c1,-79%
19,COc1ccc(C(CNC(=O)c2cccc(NS(=O)(=O)c3ccccc3)c2)N(C)C)cc1 (stereo not shown),-46.4%
20,O=C(c1cccs1)N1CCN(c2nc3ccccc3s2)CC1,0.757%
21,O=C(NCCc1ccccc1Cl)c1cc(COc2ccc(F)cc2F)on1,7.59%
